# Bioassay records from PubChem BioAssay.
# C8 TRAIL sens = caspase-8 TRAIL sensitization. NB7+C8 cells + TRAIL, ATPlite viability luminescence. inhibition (viability loss, TRAIL sensitization), % at 10 µM. AID 624354. actives 1% (n = 360,000);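 active means compounds causing at least 50% loss of cell viability in the single-dose screen, relative to plate controls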
# SENP7 block = SENP7 protease inhibition; Q9BQF6; recombinant SENP7, Z-RLRGG-aminoluciferin luminescence, 40 min; inhibition, % at 5 µM; actives 1.5% (n = 330,000); AID 434973;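 active means inhibition above about 50% at the single test dose, limit read from the data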;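 further: plate controls were DMSO with enzyme for no effect and no enzyme buffer wells for full effect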
# PPC-1+TRAIL kill = kills PPC-1 cancer cells in the presence of TRAIL; actives 0.41% (n = 220,000); PPC-1 cells + TRAIL, ATPLite viability luminescence; cell killing (% activity), % at 4 µM or 5 µM;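 active means cell killing above 50% in the first pass at 4 µM, then a duplicate retest at 5 µM averaging 50% or more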;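 further: plate controls were cells with TRAIL plus DMSO for no effect and medium-only wells lacking cells for full effect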
# SENP8 block-1 = inhibitors of human SENP8 protease; Q96LD8; purified SENP8, Z-RLRGG-aminoluciferin cleavage, luminescence; inhibition, % at 10 µM; actives 1.2% (n = 330,000); in the data active means inhibition above about 50%
# Target sequence (Q96LD8 whole entry, looked up): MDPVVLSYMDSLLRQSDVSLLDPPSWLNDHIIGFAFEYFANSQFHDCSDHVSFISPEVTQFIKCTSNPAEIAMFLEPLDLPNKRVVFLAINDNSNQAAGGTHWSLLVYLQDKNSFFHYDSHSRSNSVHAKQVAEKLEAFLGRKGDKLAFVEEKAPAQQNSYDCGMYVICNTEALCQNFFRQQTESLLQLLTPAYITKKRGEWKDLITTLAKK
# SENP8 block-2 = SENP8 (human) protease inhibition; Q96LD8; recombinant SENP8, Nedd8 substrate fluorescence; inhibition, % at 20 µM; actives 0.64% (n = 360,000); AID 602440; in the data active means inhibition mostly above about 40%, no sharp cut-off; inactive means mostly below about 27%
# SENP6 inh = blocks the human protease SENP6. actives 1.8% (n = 330,000). AID 2599. Q9GZR1. Recombinant SENP6 catalytic domain, aminoluciferin luminescence. inhibition, % at 10 µM;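 active means inhibition above about 50% at the single tested dose, limit read from the data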;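 further: plate controls were DMSO wells with enzyme for no effect and DMSO wells lacking enzyme for full effect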
# SENP8 confirm = confirmation of human SENP8 protease inhibitors; shares compounds with SENP7 block; Recombinant SENP8, Z-RLRGG-aminoluciferin luminescence, 60 min; actives 40% (n = 6,200); AID 488912; inhibition, % at 12.5 µM;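 active means mean inhibition across replicates above about 50%, limit read from the data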
# SENP6 conf = human SENP6 inhibition, confirmed; shares compounds with SENP7 block; recombinant SENP6, Z-RLRGG-aminoluciferin luminescence; inhibition, % at 12.5 µM; actives 58% (n = 6,200); AID 488915
# SENP7 conf = human SENP7 inhibition, confirmed | shares compounds with SENP7 block | recombinant SENP7, Z-RLRGG-aminoluciferin luminescence, 40 min | inhibition, % at 12.5 µM | actives 69% (n = 6,200) | AID 488917
# Casp3 select = caspase-3 inhibition (SENP selectivity assay); shares compounds with SENP7 block; purified caspase-3, Z-DEVD-aminoluciferin luminescence, 60 min; inhibition, % at 12.5 µM; actives 60% (n = 6,200);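 active means mean inhibition above about 50%, limit read from the data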;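 further: plate controls were enzyme with DMSO for no effect and wells without caspase-3 for full effect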
# Target sequence (P42574 28-227 limits assumed): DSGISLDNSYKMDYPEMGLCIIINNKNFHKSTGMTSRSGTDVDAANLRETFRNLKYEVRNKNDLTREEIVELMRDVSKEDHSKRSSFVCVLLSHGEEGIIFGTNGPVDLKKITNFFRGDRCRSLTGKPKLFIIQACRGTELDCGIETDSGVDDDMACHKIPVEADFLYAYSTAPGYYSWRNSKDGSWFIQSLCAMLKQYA
# SENP luc ctr = interferes with luciferase luminescence in SENP counter-screen; Pre-incubated SENP8/Z-RLRGG-aminoluciferin, luciferase luminescence interference; shares compounds with SENP7 block; actives 39% (n = 6,200); inhibition, % at 12.5 µM; AID 488919;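 active means mean inhibition above about 50% when retested at one dose, limit read from the data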;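 further: plate controls were DMSO wells with completed reaction for no effect and substrate without enzyme for full effect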
# The depositor's hits bear a star; i = inactive; . = not tested or not shown. Hits are enriched below; roughly 3% of the tested compounds scored in any of these assays.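 How the source made its calls, unless noted: active means mean inhibition above about 50% in the one-dose retest (limit read from the data); inactive means the rest.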
SMILES,C8 TRAIL sens,SENP7 block,PPC-1+TRAIL kill,SENP8 block-1,SENP8 block-2,SENP6 inh,SENP8 confirm,SENP6 conf,SENP7 conf,Casp3 select,SENP luc ctr
CSc1ncnc2c1ncn2CCCNCc1ccc(C)o1,16,.,.,.,14,.,.,.,.,.,.
CCOC(=O)c1sc(NC(=O)c2ccco2)nc1C,24,54*,8,9,-49,59*,6,6,-6,5,-3
CCc1nc2ccccc2c(C(=O)OCC(=O)N2CC(C)OC(C)C2)c1C (centres undefined),10,2,.,3,11,2,.,.,.,.,.
CCN(C(=O)COC(=O)c1cccnc1Nc1cccc(C(F)(F)F)c1)C1CCS(=O)(=O)C1 (centres undefined),8,72*,16,50,-42,63*,66*,64*,86*,50,64*
O=C(COc1ccccc1F)NNC(=O)c1cccc(-n2cccc2)c1,8,12,.,-12,4,-17,.,.,.,.,.
C=CCNC(=O)c1ccc([N+](=O)[O-])c(Cl)c1,9,-8,4,-5,6,10,.,.,.,.,.
O=C(N/N=C\c1ccc2c(c1)OCO2)c1ccco1,48,72*,16,64*,-41,69*,68*,67*,91*,90*,68*
Cc1cccc(C(=O)N2CCN(c3ccc([N+](=O)[O-])c(NCc4ccco4)c3)CC2)c1,-1,0,3,2,35,-8,.,.,.,.,.
O=C(/C=C\Nc1ccccn1)c1ccc(Cl)cc1,82*,8,71*,95*,-180,95*,36,77*,88*,75*,31
Cc1cccc(OC(C)C(=O)Nc2ccc(N3CCCCC3)cc2)c1 (centres undefined),5,6,.,-4,-3,-13,.,.,.,.,.
O=C(O)c1cccc(Nc2ncnc3c2cnn3-c2ccccc2)c1,13,90*,20,90*,-43,97*,95*,95*,101*,50,92*
CCSC1=N/C(=C\c2ccc(-c3ccccc3[N+](=O)[O-])o2)C(=O)S1,-6,28,30,13,6,50*,5,4,4,6,3
Cc1ccc(COc2ccc(/C=N/O)cc2)cc1,9,57*,9,45,2,70*,71*,70*,86*,48,47
Cc1ccc(SCc2nc(-c3ccccn3)no2)cc1,-4,18,-20,-10,11,16,.,.,.,.,.
Cc1ccc(NC2=CC(=O)C(=O)c3ccccc32)cc1,91*,36,49,55*,-134,66*,16,66*,33,8,4
C=CC[C@@]12C=C(OC)C(=O)C(OC)=C1O[C@H](c1ccc3c(c1)OCO3)[C@H]2C,1,-8,.,2,13,1,.,.,.,.,.
CC1(C)CCC(=O)N2CC[C@H]3C[C@H](OC(=O)Nc4ccccc4)C[C@@H]1[C@H]32,12,73*,.,56*,15,69*,49,52*,87*,77*,69*
COc1cccc(CNC(=O)[C@H](C)NC(=O)N2CC(=O)Nc3ccccc32)c1,-4,.,.,.,12,.,.,.,.,.,.
Cc1nc(NCC2CCCO2)nc2c1C(=O)CC(C)(C)C2 (centres undefined),7,-3,36,-11,9,-9,.,.,.,.,.
COc1ccc(/C=C2\OC(=O)c3c(OC)cccc32)cc1OC,13,45,-4,47,-487,62*,3,12,84*,61*,14
O=C(Cc1ccccc1)Nc1ccc(N2CCCCC2)cc1,40,64*,25,54*,18,39,-4,44,77*,73*,0
O=C(NN=C1CCCC1)c1n[nH]c2c1CCCC2,9,45,12,39,16,68*,58*,68*,87*,90*,51*
O=C(CC[C@H]1O[C@@H](n2ccc(=O)[nH]c2=O)[C@H](O)[C@@H]1O)N[C@H](Cc1ccccc1)C(=O)NCc1ccccc1,-9,.,.,.,35,.,.,.,.,.,.
O=C(Cc1ccccc1)Nc1ncnc2c1C(c1ccccc1)c1c(ccc3ccccc13)O2 (centres undefined),41,-3,.,1,-13,2,.,.,.,.,.
COC/C=C/C1=CC2=CC(=O)C(C)(OC(=O)c3cnc4ccccc4n3)C(=O)C2=CN1c1ccccc1 (centres undefined),.,1,3,64*,.,3,12,11,6,4,0
SMILES,C8 TRAIL sens,SENP7 block,PPC-1+TRAIL kill,SENP8 block-1,SENP8 block-2,SENP6 inh,SENP8 confirm,SENP6 conf,SENP7 conf,Casp3 select,SENP luc ctr
On1nnc2ccc3ccccc3c21,31,9,20,11,-4,4,.,.,.,.,.
O=C(c1ccc2c(c1)OCCCO2)c1cccs1,24,50,32,30,10,54*,52*,50,82*,66*,63*
O=C(N/N=C/c1cccnc1)c1[nH]ncc1Br,10,26,6,1,-1,-9,.,.,.,.,.
CN(C)c1ccc(C(=O)OCc2ccccc2)cc1,5,-3,-3,-17,2,-2,.,.,.,.,.
Cc1sc(NC(=O)/C=C/c2ccco2)c(C(=O)O)c1C,37,16,31,50,14,73*,72*,69*,88*,85*,48
CC(C)[C@@H](C(=O)NC1CCN(Cc2ccccc2)CC1)N1C(=O)N2CCc3c([nH]c4ccccc34)[C@@]2(C)C1=O,2,1,.,-1,20,-2,.,.,.,.,.
COc1ccc(NC(=O)Nc2ccc(N(C)C)cc2)cc1,13,77*,18,47,17,81*,24,70*,90*,85*,14
CN(CCO)c1nc(N)c2c(N)nc3c(c2c1C#N)CC(=O)N3C1CCCC1,.,96*,18,96*,.,91*,11,10,-7,-2,-1
CSC[C@@H]1NC(=S)N(c2ccc(C)cc2)C1=O,20,0,-4,5,16,-8,.,.,.,.,.
CC1=NN(C(N)=S)C(=O)C1N=Nc1ccc(C)cc1C (centres undefined),.,68*,-7,81*,.,92*,41,58*,70*,68*,29
COc1ccccc1C1=NC(c2ccc(F)cc2)N=C1C (centres undefined),-6,7,33,-4,3,-11,.,.,.,.,.
CCOc1ccc(C(O)(c2ccccc2)C(CN2CCCC2)c2ccccc2)cc1 (centres undefined),5,11,.,0,12,1,.,.,.,.,.
CN(C)c1oc(-c2ccccc2)nc1C#N,-9,17,-8,-1,-311,11,.,.,.,.,.
